Shown are actives, neighbours in structure and some others; about 2.5% of the full set was active somewhere.
LGR2 antag: Drosophila LGR2 receptor signaling inhibition; HEK293 LGR2, CRE-luciferase, bursicon-stimulated, 4 h; inhibition, % at 9.99 µM; 380,000 compounds, 0.35% hits; AID 720647;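 active = drop in luminescence signal, shown as inhibition above about 50% in the replicate tests, limit read from the data, passing the limit was not always enough; inconclusive = probably only some replicates passing the limit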;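 note: agonist challenge used bursicon conditioned medium at about half maximal strength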
TWEAK-Fn14 inh: blocks TWEAK-Fn14 interaction in a reporter cell assay | TWEAK-stimulated Fn14 reporter cells, luciferase luminescence, 8 h | inhibition, % at 10 µM | 360,000 compounds, 2% hits | AID 1159606; in the data active = inhibition above about 50%
LMP1 NFkB inh: inhibitors of Epstein-Barr LMP1-induced NF-kappaB reporter. LMP1-induced NF-kappaB luciferase reporter cells, luminescence. inhibition, % at 12.5 µM. 350,000 compounds, 0.69% hits. AID 504558; in the data active = inhibition above about 41%; inconclusive = no clear call, values can overlap the other calls;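 note: 0% = neutral control wells and 100% = reference inhibitor control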
TROY NFkB inh: inhibitors of TROY-dependent NF-kB signaling; Q293 LMP1-TROYcd NF-kB luciferase reporter, 4 h; inhibition, % at 10 µM; 360,000 compounds, 0.98% hits; AID 1347056;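 active = compounds whose plate-normalised and pattern-corrected inhibition of the luciferase reporter signal at the single screening dose is 50% or more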
EWS-Fli block: inhibitors of EWS/Fli oncoprotein transcriptional activity | A673 NR0B1-luciferase reporter, viability-normalised | inhibition, % at 12.6 µM | 350,000 compounds, 0.67% hits | AID 651661;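 active = mean inhibition of at least 50% after viability correction, with every replicate also passing that limit; inconclusive = mean reaches 50% but only one of two replicates passes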;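 note: firefly luciferase signal divided by Alamar Blue viability fluorescence both relative to DMSO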
* marks the source's active call; other numbers are inactive results.

Cc1ccc(-c2nc(C=Nc3ccc(O)cc3)c(O)o2)cc1 was read as LGR2 antag -27, TWEAK-Fn14 inh 64*, LMP1 NFkB inh -51, TROY NFkB inh -16 and EWS-Fli block 40.
Screening CN1c2ccc(Br)cc2[C@H]2[C@H](CCN2S(=O)(=O)c2cccc(F)c2)[C@@H]1CO returned LGR2 antag 7 and EWS-Fli block 17.
For C[C@@H](NC(=O)c1coc(=O)c(Br)c1)c1ccccc1 the results were TWEAK-Fn14 inh 87*, LMP1 NFkB inh -54 and TROY NFkB inh 9.
`N#Cc1c(N)nc2c(c1N)CC(COc1ccccc1)O2` (stereo not given) gave TWEAK-Fn14 inh -10, LMP1 NFkB inh -20 and TROY NFkB inh -9.
`O=C(CN1C(=O)CCOc2ccccc21)Nc1ccc(Cl)c(S(=O)(=O)N2CCOCC2)c1` gave LGR2 antag 16, TWEAK-Fn14 inh -17, LMP1 NFkB inh 42*, TROY NFkB inh -2 and EWS-Fli block 0.
For Cc1ccc(C(=O)N/N=C/c2c(O)ccc3ccccc23)cn1 the results were LGR2 antag 6, TWEAK-Fn14 inh 9, LMP1 NFkB inh 65*, TROY NFkB inh -10 and EWS-Fli block 14.
For COc1cc(OC)cc(C2=Cc3ccccc3C(CC(C)=O)N2c2ccc(C#CC3(O)CCCCC3)cc2)c1 (stereo not given) the results were LGR2 antag -22, TWEAK-Fn14 inh 52*, TROY NFkB inh 36 and EWS-Fli block 2.
CC(C)NC(=O)N(C)C[C@@H]1OCCCC[C@H](C)Oc2ccc(NS(=O)(=O)c3cn(C)cn3)cc2C(=O)N([C@H](C)CO)C[C@@H]1C was read as LGR2 antag -11 and EWS-Fli block -12.
`O=c1cc(CSc2ccc(Cl)cc2)nc(-c2ccccc2)[nH]1` gave LGR2 antag -2, TWEAK-Fn14 inh 4, LMP1 NFkB inh -2, TROY NFkB inh -22 and EWS-Fli block 14.
`N/C(=N\OC(=O)c1ccc(Cl)cc1)c1[nH]ncc1Br` gave LGR2 antag 61*, TWEAK-Fn14 inh 65*, LMP1 NFkB inh -25, TROY NFkB inh 18 and EWS-Fli block 27.
For C/C=C/c1ccc2c(c1)O[C@@H](CN(C)C(=O)C1CCOCC1)[C@H](C)CN([C@@H](C)CO)S2(=O)=O the results were LGR2 antag -4 and EWS-Fli block -3.
For COc1ccc(C#Cc2ccc3c(c2)[C@@H]2[C@@H](CCN2C(=O)C2CCCCC2)[C@@H](CO)N3)cc1 the results were LGR2 antag -9 and EWS-Fli block 10.
`NC(N)=N/N=C/c1ccc(Br)cc1` gave LGR2 antag -17, TWEAK-Fn14 inh 28, LMP1 NFkB inh 5, TROY NFkB inh 5 and EWS-Fli block 56*.
Screening CCC1CSC(Nc2ccc(C(=O)/C=C/c3ccc(Br)cc3)cc2)=N1 (stereo not given) returned LGR2 antag 4, TWEAK-Fn14 inh 57*, LMP1 NFkB inh 4, TROY NFkB inh -16 and EWS-Fli block -7.
CC(=O)Nc1ccc(Sc2ncnc3scc(-c4ccccc4)c23)cc1 was read as LGR2 antag -10, TWEAK-Fn14 inh 62*, LMP1 NFkB inh 14 and TROY NFkB inh 29.
Screening CCOC(=O)/C(C#N)=C1/C=C(C)NC(c2ccccc2O)=N1 returned LGR2 antag 14, TWEAK-Fn14 inh 57*, LMP1 NFkB inh -9 and TROY NFkB inh 54*.
Screening Cc1ccc(S(=O)(=O)Nc2cccc3c2O[C@H](CN(C)Cc2ccccc2)[C@@H](C)CN([C@@H](C)CO)C3=O)cc1 returned LGR2 antag -6 and EWS-Fli block 4.
`O=c1c2[nH]c3cccc(Cl)c3c2ncn1CC1CCCO1` (stereo not given) gave LGR2 antag -21, TWEAK-Fn14 inh 87*, LMP1 NFkB inh -16, TROY NFkB inh 77* and EWS-Fli block -28.
For Cn1c2ccccc2c(=O)c2cc(C#Cc3ccsc3)ccc21 the results were LGR2 antag -70, TWEAK-Fn14 inh -58, LMP1 NFkB inh -27, TROY NFkB inh -58 and EWS-Fli block -77.
`COc1cc([N+](=O)[O-])ccc1NC(=S)NNC(=O)c1ccc2c(c1)OCO2` gave LGR2 antag 1, TWEAK-Fn14 inh -26, LMP1 NFkB inh 6 and TROY NFkB inh 23.
Screening CCOc1ccc(OCc2cccc(C(=O)N3CCCCCC3)c2)cc1 returned LGR2 antag 46, TWEAK-Fn14 inh -16, LMP1 NFkB inh 53*, TROY NFkB inh -46 and EWS-Fli block inconclusive.
Screening C[C@H]1CN([C@@H](C)CO)C(=O)c2cc(NC(=O)Nc3cccc4ccccc34)ccc2O[C@H]1CN(C)C(=O)Nc1cccc2ccccc12 returned LGR2 antag 7 and EWS-Fli block -13.
On1ccccc1=S was read as LGR2 antag 21, TWEAK-Fn14 inh 106*, LMP1 NFkB inh -23, TROY NFkB inh 69* and EWS-Fli block 52*.
`NC(=O)c1sc2nc3c(c(-c4cccs4)c2c1N)CCCCC3` gave TWEAK-Fn14 inh 76*, LMP1 NFkB inh 72* and TROY NFkB inh -6.
For CCC(=O)N1[C@H](CO)[C@@H]2c3ccccc3N(C(=O)c3ccc4c(c3)OCO4)C[C@@H]21 the results were LGR2 antag 0 and EWS-Fli block 2.
For CC(=O)c1cccc(NC(=O)Nc2ccc(C(=O)N3CCOCC3)cc2)c1 the results were TWEAK-Fn14 inh 7, LMP1 NFkB inh 49* and TROY NFkB inh 12.
O=[N+]([O-])c1ccc(/C=C/c2ccc3ccccc3n2)cc1 was read as LGR2 antag 54*, TWEAK-Fn14 inh 60*, LMP1 NFkB inh 4, TROY NFkB inh 55* and EWS-Fli block 59*.
`C/C=C/c1cnc2c(c1)C(=O)N([C@H](C)CO)C[C@@H](C)[C@H](CN(C)Cc1ccccc1)O2` gave LGR2 antag 4 and EWS-Fli block 0.
c1cncc(-c2ccc3ncnc(NCc4ccc5c(c4)OCO5)c3c2)c1 was read as LGR2 antag -38, TWEAK-Fn14 inh 35, LMP1 NFkB inh 1, TROY NFkB inh 12 and EWS-Fli block 13.
For CCCN1C[C@H](C)[C@H](OC)CN(C)C(=O)c2cc(NC(=O)C3CC3)ccc2OC[C@H]1C the results were LGR2 antag -1 and EWS-Fli block 2.
Screening COCC(=O)Nc1c(C(=O)Nc2ccccc2OC)oc2ccccc12 returned LGR2 antag -15, TWEAK-Fn14 inh -29, LMP1 NFkB inh -5 and TROY NFkB inh 4.

High-throughput results from PubChem.
